HPGD block: qHTS Assay for Inhibitors of HPGD (15-Hydroxyprostaglandin Dehydrogenase) | AID 894, 2007 | Potency, µM, usual class: inhibitors | 15-hydroxyprostaglandin dehydrogenase [NAD(+)] (Homo sapiens), P15428 | hit rate 4.3% among 150,000 | purified HPGD, NADH fluorescence kinetic, PGE2 substrate; active = well fitted inhibition curve with a large enough effect, not every such curve was filed as active; inconclusive = small, poorly fitted or top-dose-only effect, or another doubt; inactive = no such curve, though single readings can be large or run the other way
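NADH formation kinetics: reaction with 30 uM PGE2 and 1 mM NAD+ (final), 20 nM enzyme, Tris-HCl pH 8 with Tween 20, after 15 min compound preincubation at room temperature. Fluorescence change, last versus first of five reads.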
IMPase cell inh: qHTS Assay for Identifying the Cell-Membrane Permeable IMPase Inhibitors; Inositol monophosphatase 1 (Rattus norvegicus), P97697; CHO-M1 cells, IP1 accumulation, HTRF TR-FRET ratio; inhibition (IP1 accumulation), % at 46.1 µM; 120,000 tested, under 10 active; AID 901, 2007; active = well fitted curve in the direction sought with a large enough effect in the signal ratio, not every such curve was filed as active; inconclusive = small, poorly fitted or top-dose-only effect, or a change in a side signal; inactive = no such curve, though single readings can be large or run the other way; the % refers to the signal ratio;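 also: cells stimulated with carbachol in lithium chloride buffer; higher means more IMPase inhibition seen as more IP1 and lower FRET ratio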
Target sequence (P97697 whole entry, looked up): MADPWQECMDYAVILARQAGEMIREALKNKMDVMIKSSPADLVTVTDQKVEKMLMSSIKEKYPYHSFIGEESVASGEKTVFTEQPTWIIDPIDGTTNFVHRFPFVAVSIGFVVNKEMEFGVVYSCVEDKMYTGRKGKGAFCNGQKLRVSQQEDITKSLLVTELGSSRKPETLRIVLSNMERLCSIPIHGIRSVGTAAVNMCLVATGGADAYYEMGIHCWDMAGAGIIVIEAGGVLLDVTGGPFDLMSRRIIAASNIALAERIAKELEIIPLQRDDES
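Measured: the HTRF emission ratio (665/620 nm) plus the 620 nm donor channel, each fitted to the Hill equation to give AC50. Cells were CHO-M1 given compounds up to 46 uM and a 30 min carbachol stimulation at 37C.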
ALDH1A1 inh: qHTS Assay for Inhibitors of Aldehyde Dehydrogenase 1 (ALDH1A1); hit rate 7.3% among 220,000; Aldehyde dehydrogenase 1A1 (Homo sapiens), P00352; Purified ALDH1A1, NADH fluorescence, propionaldehyde substrate; Potency, µM (series often up to 75.3 µM), most hits filed as inhibitors; active = well fitted inhibition curve with a large enough effect, not every such curve was filed as active; inconclusive = small, poorly fitted or top-dose-only effect, or another doubt; inactive = no such curve, though single readings can be large or run the other way
NPSR antagonist: qHTS Assay for Antagonists of the Neuropeptide S Receptor: cAMP Signal Transduction. CHO-NPSR cells, cAMP TR-FRET, antagonist mode. AID 1461, 2008. Q6W5P4. hit rate 1% among 220,000. Potency, µM (highest dose often 38.3 µM), usual class: inhibitors; also: nearly all actives have a fitted effect of over 50% in size
Target sequence (Q6W5P4 whole entry, looked up): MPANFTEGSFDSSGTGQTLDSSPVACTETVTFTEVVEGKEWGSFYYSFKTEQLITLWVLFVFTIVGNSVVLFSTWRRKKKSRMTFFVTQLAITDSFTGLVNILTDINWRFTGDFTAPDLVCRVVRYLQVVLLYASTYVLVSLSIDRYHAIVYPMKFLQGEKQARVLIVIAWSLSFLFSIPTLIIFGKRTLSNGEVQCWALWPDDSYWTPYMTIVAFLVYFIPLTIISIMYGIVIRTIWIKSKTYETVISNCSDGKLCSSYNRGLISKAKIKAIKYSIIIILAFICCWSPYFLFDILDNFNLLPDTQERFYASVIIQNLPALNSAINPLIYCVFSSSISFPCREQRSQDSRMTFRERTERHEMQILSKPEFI
12-hLO inh: qHTS Assay for Inhibitors of 12-hLO (12-human lipoxygenase); Potency, µM (top dose mostly 57.1 µM), actives largely listed as inhibitors; Polyunsaturated fatty acid lipoxygenase ALOX12 (Homo sapiens), P18054; purified 12-hLO, xylenol orange hydroperoxide absorbance; AID 1452, 2008; hit rate 0.12% among 150,000; also: nearly all actives have a fitted effect of over 55% in size
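Hydroperoxide output read as Fe(III)-xylenol orange absorbance, 573-to-405 nm ratio, after 30 min reaction with 40 uM arachidonic acid. Enzyme: 150 nM purified human 12hLO, 15 min compound preincubation; 25 mM Hepes pH 7.0, room temperature.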
IMPase Li inh: qHTS Assay for Identifying the Cell-Membrane Permeable IMPase Inhibitors: Potentiation with Lithium; hit rate 0.35% among 210,000; AID 1457, 2008; CHO-M1 cells, IP1 TR-FRET (IP-One), carbachol + lithium; Potency, µM (series often up to 59.4 µM), most hits filed as inhibitors;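 also: IP1 builds up when IMPase is blocked and the TR-FRET signal falls; nearly all actives have a fitted effect of over 50% in size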
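Concentration–response in CHO-M1 cells, lithium-potentiated; 30 min at 37C. IP1 detected by competitive TR-FRET after 10 min lysis at RT. Hill-fitted AC50.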
Hits are given with their value; . = inactive; ? = inconclusive; / = not tested or not shown; ! = a repeat was not active; [ ] = dose if it differs, or a comment. Most compounds without a hit are left out; they make up all but 8.9% or so of the library. Unless noted, calls follow the shape of the dose curve; as a rule, active = well fitted curve in the direction sought with a large enough effect; inconclusive = small, poorly fitted or top-dose-only effect, or another doubt; inactive = no such curve, though single readings can be large; an effect the other way counts as inactive or inconclusive.

SMILES | HPGD block | IMPase cell inh | ALDH1A1 inh | NPSR antagonist | 12-hLO inh | IMPase Li inh
CCOc1ccccc1-n1nnnc1SCC(=O)Nc1cc2oc3ccccc3c2cc1OC | . | . | . | . | . | .
COc1ccc(NS(=O)(=O)c2cccc(Cl)c2)cc1S(=O)(=O)N1CCCCC1 | . | / | 16µM | . | . | .
COC(=O)CCC(=O)NC(=S)Nc1sc(C)c(C)c1C(N)=O | . | / | ? | . | . | ?
O=C(Cn1nc(-c2ccccc2)c2ccccc2c1=O)Nc1cccc(O)c1 | / | / | . | . | / | .
Cc1nc(SCC(=O)NC(=O)NCc2ccco2)nc(C)c1C | / | / | . | . | / | .
Cc1cccc(N=N/C(=C\O)C(=O)c2cccs2)c1 | / | / | 8.9µM | ? | / | .
O=C(NCc1ccco1)C1CC(c2cc(C(F)(F)F)cc(C(F)(F)F)c2)=NO1 (configuration not stated) | / | / | / | . | / | /
COc1cc(OC)cc(C(=O)NCc2ccc(-n3cccc3)cc2)c1 | / | / | . | . | / | .
O=C(Nc1ccccc1)OC(CN1CCCCC1)C(F)(F)F (configuration not stated) | . | . | . | . | . | .
COc1ccc(N=C2CCS(=O)(=O)c3sccc32)cc1 | / | / | 10µM | . | / | .
Cc1ccc(Cn2c(=O)n(CCC(=O)NCc3ccc4c(c3)OCO4)c(=O)c3ccccc32)cc1 | . | . | . | . | . | .
Cc1n[nH]c(=S)c2nn(-c3ccccc3)c(C)c12 | . | ? | . | ? | . | 14.1µM
CCN(C(=O)c1c(-c2ccccc2)noc1C)c1ccccc1 | . | . | . | . | . | .
Cc1onc(-c2c(F)cccc2Cl)c1C(=O)N1CCN(c2ncccn2)CC1 | / | / | . | . | / | .
CC(C)C(=O)Nc1ccc(NC(=O)c2ccco2)cn1 | / | . | 28.2µM | . | . | /
O=C(O)c1cc(-c2ccco2)nc2ccc(Br)cc12 | ? | ? | 4µM! | 6.3µM! | . | 10µM!
O=C(Nc1nnc(COc2ccc(Cl)cc2)s1)c1ccco1 | / | / | 3.2µM | . | / | .
Cc1cc(C(=O)N/N=C/C=C/c2ccccc2[N+](=O)[O-])c(C)o1 | / | / | 5.6µM | . | / | .
CN(C)c1nc(-c2ccccc2)ncc1S(=O)(=O)c1ccccc1 | / | / | ? | . | / | .
O=C(COC(=O)/C=C/C(=O)N1CCN(c2ccccc2)CC1)NC(c1ccccc1)c1ccccc1 | / | / | 19µM | . | / | .
CCOC(=O)c1c(-c2ccc(OC)cc2)csc1NC(=O)C1CCCO1 (configuration not stated) | / | / | 8.9µM | . | / | .
CC(Oc1ccc(Cl)cc1Cl)C(=O)NC(=S)N1CCc2ccccc21 (configuration not stated) | . | . | 18µM | . | . | ?
CC1=C(C(=O)OCC2CCCO2)C(c2ccncc2)C2=C(CCCC2=O)N1 (configuration not stated) | ? | . | ? | . | . | .
O=S(=O)(NCCOCCNS(=O)(=O)c1ccccc1)c1ccccc1 | . | . | 25µM | . | . | .
COc1ccc2c(c1)Cc1sc(NC(=O)c3ccccc3)nc1-2 | ? | . | ? | . | . | .
SMILES | HPGD block | IMPase cell inh | ALDH1A1 inh | NPSR antagonist | 12-hLO inh | IMPase Li inh
COc1ccc(Cn2nnnc2C(c2cc3ccc(OC)cc3[nH]c2=O)N2CCC(C)CC2)cc1 (configuration not stated) | . | . | 0.89µM | ? | . | .
CCC(OC(=O)CN1C(=O)C(=O)c2ccccc21)C(=O)Nc1ccc(S(N)(=O)=O)cc1 (configuration not stated) | / | / | 0.089µM | . | / | .
COc1ccc(NC(=S)NC(=O)c2ccc(Br)o2)cc1 | / | / | 11.2µM | . | / | .
O=C(/C=C/c1ccc(Br)o1)Nc1nccs1 | / | / | 22.4µM | . | / | .
COc1cc2c(=O)n(Cc3ccccc3)c(=O)n(CC(=O)C(C)(C)C)c2cc1OC | / | / | / | . | / | /
Cc1c(C(=O)NN2CCOCC2)nn(-c2ccc(Cl)cc2Cl)c1-c1ccc(I)cc1 | . | . | . | / | . | .
COC1CCCCC1Nc1ccc(C)c(C)c1 (configuration not stated) | . | .[0.369 µM] | 10µM | . | . | .
COC(=O)c1sccc1NC(=O)c1c(-c2ccccc2)noc1C | . | / | 8.9µM | . | . | .
O=C(NCc1n[nH]c(=S)n1-c1ccc(F)cc1)c1ccc(S(=O)(=O)N2CCCC2)cc1 | . | . | 16µM | . | . | .
Cc1cccc(SCc2noc(C(=O)NC(C)C)c2C(=O)O)c1 | . | . | . | . | . | .
COc1ccccc1-n1cnnc1SCC(=O)N1CC(=O)Nc2ccccc21 | . | . | 4.5µM | . | . | .
CCOC(=O)c1[nH]c(CSc2nnc(-c3ccncc3)n2CCOC)c(C(=O)OCC)c1C | . | . | . | . | . | .
CN(C)c1ccc(/C=C/C(O)=C2/C(=O)N(C)C3(C)CC2c2ccccc2O3)cc1 (configuration not stated) | . | . | 20µM | . | . | .
Cc1cc2c(cc1C)-c1c(ssc1=Nc1ccc(S(N)(=O)=O)cc1)C(C)(C)N2 | / | / | . | . | / | .
COc1ccc(-c2nc(-c3ccccc3)c(-c3cc([N+](=O)[O-])ccc3C)[nH]2)cc1OC | . | . | . | 7.9µM | . | .
O=C(COc1ncnc2sccc12)Nc1ccc2c(c1)OCCO2 | . | . | . | . | . | .
CC(C)=CCC/C(C)=C/COc1c2occc2cc2ccc(=O)oc12 | ? | . | 8.91µM | / | . | .
O=C1CC(N2CCCN(C3CC(=O)N(c4ccc(F)cc4)C3=O)CC2)C(=O)N1c1ccc(F)cc1 (configuration not stated) | . | . | 13µM | . | . | .
NC(=O)c1c(NC(=O)CN2CCOCC2)sc2c1CCC2 | . | . | ? | . | . | .
N#Cc1cc2c(nc1SCc1ccccc1)CCCC2 | . | / | . | ? | . | 16µM
CCOC(=O)c1cccc(C(=O)Nc2nc3ccc(OC)cc3s2)n1 | / | / | . | . | / | .
CNc1sc(C(=O)c2ccc(F)cc2)c(N)c1-c1nc2ccccc2s1 | ? | . | . | ? | . | .
CC(C)(C)NC(=O)c1cc(C(C)(C)C)c(O)c(C(C)(C)C)c1 | . | / | . | . | . | .
O=C(N1CCOCC1)C12CC3CC(C1)CC(C(=O)N1CCOCC1)(C3)C2 | . | . | . | . | . | .
Cc1cc(C)cc(NC(=O)C(NCC2CCCO2)c2ccccc2)c1 (configuration not stated) | . | . | . | . | . | .
SMILES | HPGD block | IMPase cell inh | ALDH1A1 inh | NPSR antagonist | 12-hLO inh | IMPase Li inh
COC(=O)c1cccc(COC(=O)CNC(=O)c2ccco2)c1 | . | . | . | . | . | .
S=c1[nH]nc(-c2ccco2)n1/N=C/c1cccc(Cl)c1Cl | 2µM | / | . | . | . | .
CCN(CC)C(=O)Oc1ccc2c(=O)c(-c3ccc(OC)cc3)c(C)oc2c1 | . | . | 14µM | ? | . | .
CN(C)C=NC(=O)c1cc(C(=O)c2ccccc2Cl)c[nH]1 | / | / | ? | . | / | .
COC1(OC)C(/C=C/c2ccc(Cl)cc2)C(C#N)(C#N)C1(OC)OC (configuration not stated) | . | . | ? | ? | . | .
CCC1C(=O)N(c2nc(C)cc(C)n2)N=C1C (configuration not stated) | . | . | . | . | . | .
COc1cc2[nH]c(=S)n(Cc3ccccc3)c(=O)c2cc1OC | / | / | 4.47µM | . | / | .
Cc1ccc(C(=O)Nc2cccc(Oc3ccccc3)c2)o1 | 20µM | . | . | . | . | .

Compound activity as filed in PubChem BioAssay.
